# Experimental data as given in ChEMBL document CHEMBL3988442, “University of Dundee, Small-Polar-MMV Screening Library” (2021).
# Screen size: about 48,000 compounds; about 13,000 (27%) showed an effect of 50% or more. This is one part of the list.
# System: Wolbachia pipientis
# Test: Anti-Wolbachia Cell-Based Screen
# Format: functional
# Set-up: scale not given: in the data most compounds retested in dose-response had high values
# Details: 5 µM
row,Structure (SMILES),Percent Effect [%]
1,COc1cc(CNc2ccc(Cl)cc2)ccc1OCC(=O)O,106
2,CCN(Cc1ccccc1)C1CCN(c2cc(C)nn2C)C1=O (configuration not stated),8.776
3,Cc1cccc(C(=O)N2CCO[C@H]3[C@H](OCCN(C)C)CC[C@@H]32)n1,97.76
4,Cc1ccc(OCC(=O)NS(=O)(=O)c2cccnc2)cc1C,-7.985
5,Cc1ccc(-c2cc(C(=O)N3CCCC3c3cccnc3)[nH]n2)o1 (configuration not stated),-6.11
6,CC(C)CC(NC(=O)CN(C)c1cnccn1)c1cccs1 (configuration not stated),9.121
7,CC(=O)N1CCC(c2cccc(-c3cccc(C(=O)O)c3)n2)CC1,150.5
8,CCC(CO)N(Cc1cccs1)C(=O)Cc1ccc(O)cc1 (configuration not stated),12.13
9,O=C(NCC1CCCN1CCc1ccccc1)NCC1(O)CCC1 (configuration not stated),3.682
10,CN(Cc1nc(C(F)(F)F)cs1)C(=O)CCc1ccccn1,104.8
11,CCc1cc(CNC(=O)c2cc(NC(=O)C(C)C)ccc2Cl)[nH]n1,-9.115
12,c1cnnc(N2CCCC2CNCc2cc[nH]n2)c1 (configuration not stated),6.061
13,Cc1nccn1C1CCCN(C(=O)c2cccc(Cn3ccnc3)c2)C1 (configuration not stated),99.35
14,c1c(CN2CCCCC2)nc2n1CCN(CC1CC1)C2,5.412
15,CN(C)CC1(O)CCCN(C(=O)Cn2ccc3ccccc32)CC1 (configuration not stated),-35.57
16,CN(C)c1ncnc2c1CCN(S(=O)(=O)c1cccc(Cl)c1Cl)C2,-2.011
17,CNC(=O)c1cc2c(nc1NCC(C)C)CCN(S(C)(=O)=O)CC2,-6.713
18,CS(=O)(=O)NC1CCCN(C(=O)NCc2cccc(F)c2)C1 (configuration not stated),119.2
19,Fc1cccc(N2CCCC3(CN(Cc4cccnc4)CCO3)C2)c1.O=C(O)C(F)(F)F.O=C(O)C(F)(F)F.O=C(O)C(F)(F)F (configuration not stated),2.254
20,Cc1[nH]ncc1CCCNC(=O)Nc1ccc(F)cc1,17.19
21,CCCc1noc(CCC(=O)N2CCCC(c3ccn[nH]3)C2)n1 (configuration not stated),-9.271
22,Cc1cn2c(n1)C(CNCc1ccc(C)s1)CCC2 (configuration not stated),5.575
23,Cc1cnc(N2CCC3(CCN(CC4CCCC4)C3=O)CC2)nc1.O=C(O)C(F)(F)F,94.42
24,CC(C)(C)NC(=O)CNC(=O)CCc1ccccc1Br,12.72
25,O=C(Cc1ccccc1O)Nc1ccc(N2CCCC2)nc1,0.2058
26,CCCn1cc(Cl)c(C(=O)N2C[C@@H](O)[C@H](Oc3ccccc3)C2)n1,77.97
27,CN(C)C1CCN(C(=O)c2n[nH]c3c2CCN(CC2CCC2)C3)CC1,111.2
